Experimental data taken from PubChem BioAssay AID1508602 (The Scripps Research Institute Molecular Screening Center, 2020).
Values joined by “and” are separate entries in the source; they are usually repeats but may differ in a detail not shown here. Identical values can stand only once. Out of some 650,000 compounds screened, about 6,800 (1%) were called active. The sample holds actives, similar compounds and a random draw of the others, so the mix is not that of the screen. Cut-off read from the data, not from the text of the source: active = activation above about 4.9%; inactive = the rest.

What follows are molecules tested against G-protein coupled receptor 151 (Homo sapiens) (UniProt Q8TDV0) (assay: activates the human receptor GPR151, primary screen, cell-based, PathHunter beta-arrestin, luminescence (AID 1508602;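 note: 0% = median of compound wells and 100% = cells with positive control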)). Settings: PathHunter beta-arrestin GPR151 cells, at 11.2 µM, active compounds read high.
G-protein coupled receptor 151 (Homo sapiens), sequence (Q8TDV0 whole entry, looked up): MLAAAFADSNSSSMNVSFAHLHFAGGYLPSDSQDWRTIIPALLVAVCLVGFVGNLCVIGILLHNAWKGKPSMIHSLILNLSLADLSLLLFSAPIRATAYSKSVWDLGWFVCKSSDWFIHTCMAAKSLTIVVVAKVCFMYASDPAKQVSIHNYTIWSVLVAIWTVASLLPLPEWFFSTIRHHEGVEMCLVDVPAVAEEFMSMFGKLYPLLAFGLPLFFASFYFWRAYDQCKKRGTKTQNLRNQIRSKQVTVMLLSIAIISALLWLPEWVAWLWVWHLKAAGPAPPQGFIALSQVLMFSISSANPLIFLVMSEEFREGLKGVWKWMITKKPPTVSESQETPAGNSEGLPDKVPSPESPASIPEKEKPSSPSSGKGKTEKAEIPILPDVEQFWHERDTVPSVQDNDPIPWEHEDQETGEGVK

| Structure (SMILES) | activation |
| --- | --- |
| COC(=O)c1sccc1N/N=C/c1ccccn1 | -4.95% (inactive) |
| COc1ccc(C(=O)Nc2sc3c(c2C(N)=O)CCCC3)cc1 | 5.12% (active) |
| Cc1nnc(SCC(=O)Nc2cccc(Cl)c2)[nH]c1=O | 0.326% (inactive) |
| Cc1ccc(N2C(=O)CC(NCCc3ccccc3F)C2=O)cc1 (stereo not drawn) | 0.306% (inactive) |
| Cc1ccc(Cn2c(=S)[nH]c3ccc(Cl)cc3c2=O)cc1 | 0.529% (inactive) |
| Cc1ccc(C(=O)N/N=C\c2ccccc2O)cn1 | -0.843% (inactive) |
| COC(=O)c1ccccc1NC(=O)c1ccc(CN(c2ccc(C)c(C)c2)S(C)(=O)=O)cc1 | -0.0331% (inactive) |
| CCc1cccc(C)c1NC(=O)/C=C/C(=O)O | 0.671% (inactive) |
| O=C(Nc1cc([N+](=O)[O-])ccc1Cl)c1cc(Cl)ccc1Cl | -0.475% (inactive) |
| CC(C)n1c(Nc2ccc3ncccc3c2)nc2c(N)ncnc21 | 0.875% (inactive) |
| CCCCNC(=O)C1(c2ccc(OC)cc2)CCOCC1 | 7.05% (active) |
| CCCNC(=O)N1CCC2(CC1)OCc1ccccc1O2 | -0.163% (inactive) |
| CC(C)(C)C(=O)Nc1ccnn1C1CCN(Cc2ccccc2C(F)(F)F)CC1 | 0.711% (inactive) |
| Cc1ccc(C2=NN(C(=O)CCC(=O)O)C(c3ccc(C)cc3)C2)cc1 (stereo not drawn) | -1.19% (inactive) |
| CC12c3ccccc3C(c3ccccc31)C1C(=O)N(c3cccc(C(=O)O)c3)C(=O)C12 (stereo not drawn) | -0.158% (inactive) |
| COc1ccc(CCn2c(-c3ccc(S(=O)(=O)N4CCOCC4)cc3)csc2=Nc2cccc(C(F)(F)F)c2)cc1OC | 0.281% (inactive) |
| CCOC(=O)C(C#N)C(C#N)(C(=O)OCC)C1CCCCC1=O (stereo not drawn) | 2.95% (inactive) |
| CCOc1ccc2cc(C#N)c(SCC(=O)Nc3ccccc3C(=O)OC)nc2c1 | -0.792% (inactive) |
| CCOc1ccccc1OCCCNCc1ccccc1 | 0.0114% (inactive) |
| CCN(CC)C(=O)C1CCCN(c2cc(NCCN(C(C)C)C(C)C)nc(N)n2)C1 (stereo not drawn) | 4.23% (inactive) |

| Structure (SMILES) | activation |
| --- | --- |
| COc1ccccc1C1N=C(c2ccc(C)cc2)CC(c2cc(Cl)ccc2O)N1 (stereo not drawn) | 1.39% (inactive) |
| COC(=O)Cn1ncc2c3ccccc3n(Cc3cccc(Cl)c3)c2c1=O | 4.95% (active) |
| CCOC(=O)c1c(NC(=O)Nc2cccc(Cl)c2)sc2c1CCCC2 | 0.0535% (inactive) |
| Cc1ccc(NC(=O)C2CCCN(S(=O)(=O)c3ccc4c(c3)oc(=O)n4C)C2)cc1C (stereo not drawn) | -0.645% (inactive) |
| COc1cccc(N2C(=O)C3CCCN3C2c2ccc(F)cc2)c1 (stereo not drawn) | 1.08% (inactive) |
| Cc1csc(COc2ccc(C(=O)NCc3cccs3)cc2)n1 | -2.02% (inactive) |
| CCCNc1nc(Cl)nc2c1ncn2Cc1ccc(C(F)(F)F)cc1 | 0.16% (inactive) |
| O=c1sc2sc(=S)sc2s1 | -0.693% (inactive) |
| COc1ccc(C(=O)Cc2cc3ccccc3oc2=O)c(OC)c1 | 8.65% (active) |
| O=C(Nc1cccc(Cl)c1)N(C1=NCCC1)c1ccc(Cl)cc1 | 0.148% (inactive) |
| O=C(O)c1ccc(-c2nc(-c3cccs3)c(-c3cccs3)[nH]2)cc1 | 1.43% (inactive) |
| CC12c3ccccc3C(c3ccccc31)C1C(=O)N(c3ccc(C(=O)O)cc3)C(=O)C12 (stereo not drawn) | -0.384% (inactive) |
| O=C(N1CCCCCC1)C12CC3CC(CC(C3)C1)C2 | 0.202% (inactive) |
| NC(=O)c1nc(-c2ccccc2)nc2c1[nH]c(=O)n2-c1ccc(F)cc1 | 0.0137% (inactive) |
| Cc1cccnc1CN1CCN(C(=O)Cn2nnnc2CN(C)C(C)C)CC1 | -1.06% (inactive) |
| COc1ccc(-c2noc(-c3ccccc3Cl)n2)cc1 | 6.08% (active) |
| CCOc1ccc(-c2nn(-c3ccccc3)cc2C2C(C(=O)OCc3ccccc3)=C(C)NC(C)=C2C(=O)OCc2ccccc2)cc1 | 1.89% (inactive) |
| O=C(O)CN1C(=O)CC(N2C(=O)/C(=C/c3ccc(F)cc3)SC2=S)C1=O (stereo not drawn) | -1.59% (inactive) |
| O=C(CCc1ccccc1)Nc1cccc(C(=O)N2CCOCC2)c1 | 11.5% (active) |
| O=C(O)c1ccc(Br)c(N2C(=O)c3cc(Cl)c(Cl)cc3C2=O)c1 | 0.176% (inactive) |

| Structure (SMILES) | activation |
| --- | --- |
| CC(C)NC(=O)/C=C/c1ccccc1Cl | 5.07% (active) |
| CC(=O)c1ccc(NC(=O)c2ccc(CN(c3ccc(C)c(C)c3)S(C)(=O)=O)cc2)cc1 | 5.09% (active) |
| COC(=O)CSc1nc2sc3c(c2c(=O)n1C1CCCCC1)CC(C)(C)OC3 | -0.897% (inactive) |
| COc1ccc(-c2coc3cc(OC4OC(COC5OC(C)C(O)C(O)C5O)C(O)C(O)C4O)cc(O)c3c2=O)cc1 (stereo not drawn) | -0.0364% (inactive) |
| COc1ccc(Nc2ncc(-c3ccc(CO)cc3)n3ccnc23)cc1 | -0.0468% (inactive) |
| CCOC(=O)c1sc2nc(SCC(=O)NCc3ccccc3Cl)n(Cc3ccc(Cl)cc3)c(=O)c2c1C | -0.0258% (inactive) |
| CC1CCCN(C(=O)NCc2noc3ccccc23)C1 (stereo not drawn) | -1.14% (inactive) |
| Cc1ccc(S(=O)(=O)NCC(c2cccnc2)N2CCN(c3ccc(F)cc3)CC2)cc1 (stereo not drawn) | 4.96% (active) |
| CCCn1c(=N)c(C(=O)NCc2ccc(C)cc2)cc2c(=O)n3ccccc3nc21 | 1.57% (inactive) |
| CC(C)CCn1nnnc1CN1CCN(c2ccccc2F)CC1 | -0.0283% (inactive) |
| CNC(=O)c1c(NC(=O)c2ccc(OC)cc2)sc2c1CCCCC2 | -1.51% (inactive) |
| O=C(NCC1OCCCN1S(=O)(=O)c1ccccc1)C(=O)NC1CC1 (stereo not drawn) | 0.198% (inactive) |
| O=C1OC(/C=C/c2cccc(Cl)c2Cl)=NC/1=C\c1cccc([N+](=O)[O-])c1 | 0.433% (inactive) |
| CCCCN(C)CCCNC(=O)C1CCN(c2nc3ccc(OC)cc3s2)CC1 | -1.77% (inactive) |
| CCOC(=O)c1sc(NC(C)=O)c(C#N)c1C | -1.06% (inactive) and -0.982% (inactive) |
| COc1ccc(C2CC(c3cccs3)=NN2C(=O)CSc2nnc(CNC(=O)c3cccc(C)c3)n2Cc2ccccc2)cc1 (stereo not drawn) | -0.0797% (inactive) |
| C=CCN(CC=C)C(=O)CSc1nnc2c3ccccc3n(C)c2n1 | 0.64% (inactive) |
| COc1cccc(C(=O)NC(=S)Nc2ccc(OC)cc2OC)c1 | 10.4% (active) |
